According to PubChem BioAssay (NCATS):
Several values for one entry are separate records, joined by “and”; a condition that tells them apart may be missing. Equal entries are not always repeated. Records with an inconclusive call do not appear. For part of these data: Entries with a potency or affinity are not part of this list. Activity calls are given as the source filed them.

Legend:
[1] = qHTS Assay for Identifying Gametocytocidal Compounds (AID 743244; active = well fitted curve in the direction sought with a large enough effect; an effect the other way counts as inactive or inconclusive; note: potency is the fitted concentration of half-maximal effect;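 for max response: % is set by controls: 0 for no effect and ±100 for the full control effect; actives lower the fluorescent signal which means gametocytes are killed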); details: P. falciparum 3D7 stage III-V gametocytes, alamarBlue, 72 h; max response: stronger effect = lower value
Method in brief: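 3D7 gametocytes, stages III–V, 20,000/well; cpd 72 h, 37 °C/5% CO2; + alamarBlue 24 h; fluor. Ex 525/Em 598.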

[2] = Ebola virus entry assay, green fluorescence channel
[3] = Ebola virus entry assay, green channel fluorescence
[4] = Ebola virus entry assay, reporter ratio channel; AC50: Channel type: primary unless noted; outcome: Channel type: primary unless noted
[5] = Ebola virus entry assay, blue channel (ratio component)
[6] = target: Hexokinase-4 (Homo sapiens) + Glucokinase regulatory protein (Homo sapiens) (UniProt P35557+Q14397); test: qHTS assay for inhibitors of recombinant human GCK-GKRP interaction: HTRF assay (AID 743207; active = well fitted curve in the direction sought with a large enough effect; an effect the other way counts as inactive or inconclusive;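 note: 0% = DMSO with GCK present and -100% = DMSO wells lacking GCK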); details: recombinant GCK-GKRP HTRF binding, 60 min; series mostly up to 57.5 µM
Hexokinase-4 (Homo sapiens) + Glucokinase regulatory protein (Homo sapiens), sequence (P35557 whole entry, looked up): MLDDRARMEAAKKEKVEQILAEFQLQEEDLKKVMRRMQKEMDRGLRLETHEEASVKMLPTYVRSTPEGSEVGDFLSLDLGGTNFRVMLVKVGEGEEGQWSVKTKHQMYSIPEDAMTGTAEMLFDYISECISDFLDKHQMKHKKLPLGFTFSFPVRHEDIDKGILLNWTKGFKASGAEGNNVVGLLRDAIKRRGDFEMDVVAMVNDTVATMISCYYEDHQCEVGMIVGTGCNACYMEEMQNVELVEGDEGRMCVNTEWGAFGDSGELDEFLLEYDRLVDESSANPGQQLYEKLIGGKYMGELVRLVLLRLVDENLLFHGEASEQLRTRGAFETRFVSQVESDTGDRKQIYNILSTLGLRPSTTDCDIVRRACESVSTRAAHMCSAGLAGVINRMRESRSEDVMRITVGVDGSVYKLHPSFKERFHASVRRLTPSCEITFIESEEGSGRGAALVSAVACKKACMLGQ
Hexokinase-4 (Homo sapiens) + Glucokinase regulatory protein (Homo sapiens), sequence (Q14397 whole entry, looked up): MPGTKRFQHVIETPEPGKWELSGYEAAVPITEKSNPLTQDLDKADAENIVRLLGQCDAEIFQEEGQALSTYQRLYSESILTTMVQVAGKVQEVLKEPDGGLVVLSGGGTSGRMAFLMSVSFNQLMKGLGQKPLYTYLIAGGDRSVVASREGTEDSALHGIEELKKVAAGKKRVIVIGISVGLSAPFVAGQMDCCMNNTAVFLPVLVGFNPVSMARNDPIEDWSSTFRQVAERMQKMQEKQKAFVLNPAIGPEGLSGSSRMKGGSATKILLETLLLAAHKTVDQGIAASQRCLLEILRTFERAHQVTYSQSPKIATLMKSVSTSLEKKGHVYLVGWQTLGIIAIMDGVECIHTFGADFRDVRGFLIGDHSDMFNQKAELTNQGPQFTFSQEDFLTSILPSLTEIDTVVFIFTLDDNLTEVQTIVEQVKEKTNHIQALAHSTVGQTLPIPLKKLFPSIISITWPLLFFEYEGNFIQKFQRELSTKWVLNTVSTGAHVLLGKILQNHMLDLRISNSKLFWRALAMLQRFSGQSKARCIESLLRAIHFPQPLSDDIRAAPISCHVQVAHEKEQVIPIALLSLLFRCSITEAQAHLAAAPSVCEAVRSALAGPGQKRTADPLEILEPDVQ
Method in brief: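 HTRF read-out (ex 320 nm; 615/665 nm emission) after 60 min RT equilibration of 5 nM GST-GCK, 5 nM FLAG-GKRP, 2 uM S6P, compound and anti-FLAG/anti-GST detection antibodies; signal normalized between DMSO wells with and without GCK.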

[7] = qHTS profiling of the MIPE4 collection as inhibitors of Plasmodium falciparum (3D7) proliferation (AID 743344);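 note: scaled between DMSO vehicle wells and 0.29 µM artemisinin as full inhibition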; details: P. falciparum 3D7 in erythrocytes, SYBR Green DNA fluorescence, 72 h; at 28.5 µM (top of the series) unless noted
Method in brief: (§1)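 Parasite DNA was quantified by SYBR Green I fluorescence (ex 485, em 535 nm) after overnight lysis in saponin/Triton buffer at room temperature. Cultures at 0.3% parasitemia and 2.5% hematocrit were first exposed to compound for 72 h at 37 C; signals were normalised to artemisinin (0.29 uM) and vehicle wells.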

[8] = qHTS profiling of the MIPE4 collection as inhibitors of Plasmodium falciparum (DD2) proliferation (AID 743345); details: P. falciparum Dd2 in erythrocytes, SYBR Green DNA, 72 h; at 28.5 µM (top of the series) unless noted
Method in brief: as §1

[9] = qHTS profiling of the MIPE4 collection as inhibitors of Plasmodium falciparum (HB3) proliferation (AID 743347);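 note: plate controls were DMSO vehicle wells for no effect and artemisinin wells for full effect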; details: P. falciparum HB3 in erythrocytes, SYBR Green DNA, 72 h; at 28.5 µM (top of the series) unless noted
Method in brief: as §1

[10] = qHTS assay for cell viability of HEK293 cells (AID 743288; active = well fitted curve in the direction sought with a large enough effect; an effect the other way counts as inactive or inconclusive; note: % is set by controls: 0 for no effect and ±100 for the full control effect; nearly all actives have a fitted effect of over 50% in size); details: ATP luminescence (CellTiter-Glo), 18 h, stronger effect = lower value
Method in brief: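 ATP luminescence (CellTiter-Glo) reports metabolically competent cell number after parental HEK293 cells, 2,000/well, were treated with DMSO-dissolved compounds for 18 h at 37 C; reagent incubation 30 min, room temperature.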

[11] = Ebola virus entry assay, blue channel fluorescence
[12] = Ebola virus entry assay, green fluorescence channel; remark: listed apart in the source
[13] = Ebola virus entry assay, ratio channel readout
[14] = Ebola virus entry assay, blue channel fluorescence; remark: listed apart in the source
[15] = Ebola virus entry assay, ratio channel
[16] = Ebola virus entry assay, blue channel fluorescence; remark: listed apart in the source
[17] = Ebola virus entry reporter assay, green channel fluorescence
[18] = Ebola virus entry cell assay, ratio channel
Throughout, for efficacy: 0% is about no effect.

In the case of `CC(=O)OCC1=C(C(=O)O)N2C(=O)[C@@H](N)[C@H]2SC1`, the max response [1] is reported as -3.04% (inactive), the efficacy [2] is reported as 11.9% (inactive) and the outcome [3] is reported as “inactive”. For the same compound, the outcome [4] was “inactive” and the outcome [5] was “inactive”.
For `COC(=O)C(Cl)C(=O)OC`, the max response [1] was -5.17% (inactive), the efficacy [2] was 18.5% (inactive) and the outcome [3] was “inactive”. The outcome [4] was “inactive” and the outcome [5] was “inactive”.
In the case of `CC1(C)O[C@H]2CC(=O)OC[C@]23[C@H]2CC[C@@]4(C)[C@H](c5ccoc5)OC(=O)[C@H]5O[C@]54[C@]2(C)C(=O)C[C@@H]13`, the efficacy [2] is reported as -20.6% (inactive), the outcome [3] is reported as “inactive” and the outcome [4] is reported as “inactive”. The outcome [5] was “inactive”.
In the case of `CCCOC(=O)c1ccccc1`, the efficacy [2] is reported as 17.4% (inactive), the outcome [3] is reported as “inactive” and the outcome [4] is reported as “inactive”. The outcome [5] was “inactive”.
With `C[C@]12CC[C@@H]3c4ccc(OC(=O)N(CCCl)CCCl)cc4CC[C@H]3[C@@H]1CC[C@@H]2O` the max response [1] was -1.39% (inactive), the efficacy [2] was -12.5% (inactive) and the outcome [3] was “inactive”. For the same compound, the outcome [4] was “inactive” and the outcome [5] was “inactive”.
For `CN1C(=O)CCS(=O)(=O)C1c1ccc(Cl)cc1` (configuration not stated), the outcome [6] was “inactive”, the max response [1] was -2.23% (inactive) and 6.27% (inactive) and the parasite growth, % of DMSO control [7] was 98.6%. The parasite growth remaining, % of DMSO control (lower = more inhibition) [8] was 91.5%, the growth, % of control [9] was 109% and the efficacy [2] was 19.9% (inactive). The outcome [3] was “inactive”, the outcome [4] was “inactive” and the outcome [5] was “inactive”.
With `Nc1ccc(C(=O)OCC(O)CO)cc1` (configuration not stated) the efficacy [2] was 18.5% (inactive), the outcome [3] was “inactive” and the outcome [4] was “inactive”. For the same compound, the outcome [5] was “inactive”.
For `CC(=O)CC(c1ccccc1)c1c(O)c2ccccc2oc1=O` (configuration not stated), the max response [1] was 17.5% (inactive) and 36.1% (inactive), the parasite growth, % of DMSO control [7] was 71.1% and the parasite growth remaining, % of DMSO control (lower = more inhibition) [8] was 93.4%. For the same compound, the growth, % of control [9] was 84.4%, the efficacy [2] was -35.3% (inactive) and the outcome [3] was “inactive”. For the same compound, the outcome [4] was “inactive” and the outcome [5] was “inactive”.
For `Oc1ccc(Cl)cc1`, the max response [1] was -8.53% (inactive), the max response [10] was -5.89% (inactive) and the efficacy [2] was -35.6% (inactive). For the same compound, the outcome [3] was “inactive”, the outcome [4] was “inactive” and the outcome [5] was “inactive”.
For `Cc1cc(C)c(NC(=O)CN(CC(=O)O)CC(=O)O)c(C)c1Br`, the efficacy [2] was 7.04% (inactive), the outcome [3] was “inactive” and the outcome [4] was “inactive”. The outcome [5] was “inactive”.
For `CC(C)c1c(CN(C)C(C)Cc2ccccc2)n(C)n(-c2ccccc2)c1=O` (configuration not stated), the max response [1] was 12.8% (inactive), the efficacy [2] was -15% (inactive) and the outcome [3] was “inactive”. The outcome [4] was “inactive” and the outcome [5] was “inactive”.
With `CC(C)OC(=O)OCOP(=O)(CO[C@H](C)Cn1cnc2c(N)ncnc21)OCOC(=O)OC(C)C` the parasite growth, % of DMSO control [7] was 292%, the parasite growth remaining, % of DMSO control (lower = more inhibition) [8] was 79.8% and the growth, % of control [9] was 345%. The efficacy [2] was -18.7% (inactive), the outcome [3] was “inactive” and the outcome [4] was “inactive”. The outcome [5] was “inactive”.
With `COc1cccc2c1C(=O)c1c(O)c3c(c(O)c1C2=O)C[C@@](O)(C(=O)CO)C[C@@H]3O[C@H]1C[C@H](N)[C@@H](O)[C@H](C)O1` the AC50 [11] was 7.94 µM (active), the outcome [12] was “inactive” and the outcome [13] was “inactive”.
In the case of `Cc1cc(O)cc2c1O[C@](C)(CCC[C@H](C)CCC[C@H](C)CCCC(C)C)CC2`, the efficacy [2] is reported as -22.5% (inactive), the outcome [3] is reported as “inactive” and the outcome [4] is reported as “inactive”. The outcome [5] was “inactive”.
For `CN1C(=O)COc2c(C(=O)NC3CN4CCC3CC4)cc(Cl)cc21` (configuration not stated), the max response [1] was 4.3% (inactive), the parasite growth, % of DMSO control [7] was 98.1% and the parasite growth remaining, % of DMSO control (lower = more inhibition) [8] was 78.2%. The growth, % of control [9] was 86.6%, the efficacy [2] was -18% (inactive) and the outcome [3] was “inactive”. For the same compound, the outcome [4] was “inactive” and the outcome [5] was “inactive”.
In the case of `CN=C(NC#N)Nc1ccc(C2=NNC(=O)CC2C)cc1` (configuration not stated), the efficacy [2] is reported as -19.1% (inactive), the outcome [3] is reported as “inactive” and the outcome [4] is reported as “inactive”. The outcome [5] was “inactive”.
In the case of `NC(=O)c1cc[n+](CC2=C(C(=O)[O-])N3C(=O)[C@@H](NC(=O)Cc4cccs4)[C@H]3SC2)cc1`, the efficacy [2] is reported as -13.3% (inactive), the outcome [3] is reported as “inactive” and the outcome [4] is reported as “inactive”. For the same compound, the outcome [5] was “inactive”.
For `[N-]=[N+]=CC(=O)OC[C@H](N)C(=O)O`, the max response [1] was -0.674% (inactive), the max response [10] was 0.519% (inactive) and the efficacy [2] was 10.3% (inactive). The outcome [3] was “inactive”, the outcome [4] was “inactive” and the outcome [5] was “inactive”.
For `CCCCC(CC)CN1CN(CC(CC)CCCC)CC(C)(N)C1` (configuration not stated), the efficacy [2] was -31.6% (inactive), the outcome [4] was “inactive” and the outcome [5] was “inactive”.
For `CCN(CC)C(=O)/C(C#N)=C/c1cc(O)c(O)c([N+](=O)[O-])c1`, the outcome [11] was “inactive”, the outcome [12] was “inactive” and the outcome [13] was “inactive”. For the same compound, the outcome [14] was “inactive”, the outcome [15] was “inactive” and the outcome [3] was “inactive”. The outcome [16] was “inactive”, the outcome [4] was “inactive” and the outcome [5] was “inactive”. The outcome [17] was “inactive” and the outcome [18] was “inactive”.
In the case of `NC(=O)CS(=O)C(c1ccccc1)c1ccccc1` (configuration not stated), the max response [1] is reported as -2.53% (inactive), the efficacy [2] is reported as -20.1% (inactive) and the outcome [3] is reported as “inactive”. For the same compound, the outcome [4] was “inactive” and the outcome [5] was “inactive”.
With `O=c1[nH]oc2c1CCNC2` the outcome [6] was “inactive”, the max response [1] was 1.24% (inactive) and 27.1% (inactive) and the efficacy [2] was 22.4% (inactive). For the same compound, the outcome [3] was “inactive”, the outcome [4] was “inactive” and the outcome [5] was “inactive”.
With `COC1CC(=C(c2cccs2)c2cccs2)C[N+](C)(C)C1` (configuration not stated) the Potency [1] was 8.91 µM (active), the efficacy [2] was 18.8% (inactive) and the outcome [3] was “inactive”. For the same compound, the outcome [4] was “inactive” and the outcome [5] was “inactive”.
In the case of `O=C1c2ccccc2C(=O)C1C(=O)C(c1ccccc1)c1ccccc1`, the max response [1] is reported as 4.31% (inactive), the max response [10] is reported as -28.7% (inactive) and the efficacy [2] is reported as -17.4% (inactive). The outcome [3] was “inactive”, the outcome [4] was “inactive” and the outcome [5] was “inactive”.
In the case of `C[C@H](N)C(=O)c1ccccc1`, the max response [1] is reported as 39.4% (inactive) and -13% (inactive), the efficacy [2] is reported as 31.4% (inactive) and the outcome [3] is reported as “inactive”. The outcome [4] was “inactive” and the outcome [5] was “inactive”.
In the case of `O=C(O)/C=C\C(=O)O`, the max response [1] is reported as 2.8% (inactive), the efficacy [2] is reported as 12.7% (inactive) and the outcome [3] is reported as “inactive”. The outcome [4] was “inactive” and the outcome [5] was “inactive”.
With `O=C1c2ccccc2C(=O)c2ccccc21` the max response [1] was -6.63% (inactive), the max response [10] was -16.3% (inactive) and the efficacy [2] was 11.2% (inactive). The outcome [3] was “inactive”, the outcome [4] was “inactive” and the outcome [5] was “inactive”.
For `NCC[C@H](O)C(=O)N[C@@H]1C[C@H](N)[C@@H](O[C@H]2O[C@H](CN)[C@@H](O)[C@H](O)[C@@H]2O)[C@H](O)[C@@H]1O[C@H]1O[C@H](CO)[C@@H](O)[C@H](N)[C@@H]1O`, the outcome [11] was “inactive”, the outcome [12] was “inactive” and the outcome [13] was “inactive”. For the same compound, the outcome [14] was “inactive”, the outcome [15] was “inactive” and the outcome [3] was “inactive”. The outcome [16] was “inactive”, the outcome [4] was “inactive” and the outcome [5] was “inactive”. For the same compound, the outcome [17] was “inactive” and the outcome [18] was “inactive”.
With `CCCCCCC(=O)CCCCCC/C=C/C[C@@H](O)[C@H](O)[C@@](N)(CO)C(=O)O` the max response [1] was -3.38% (inactive) and -2.5% (inactive), the efficacy [2] was -11.6% (inactive) and the outcome [3] was “inactive”. For the same compound, the outcome [4] was “inactive” and the outcome [5] was “inactive”.
With `O=C(O)CNC(=O)c1ccccc1` the efficacy [2] was -32.2% (inactive), the outcome [3] was “inactive” and the outcome [4] was “inactive”. For the same compound, the outcome [5] was “inactive”.
For `NC(=O)N1c2ccccc2C=Cc2ccccc21`, the outcome [11] was “inactive”, the outcome [12] was “inactive” and the outcome [13] was “inactive”. The outcome [15] was “inactive”, the outcome [3] was “inactive” and the outcome [16] was “inactive”. For the same compound, the outcome [4] was “inactive”, the outcome [5] was “inactive” and the outcome [17] was “inactive”. For the same compound, the outcome [18] was “inactive”.
